In the supplement of paper PMC11732987, “Enantioselective OTUD7B fragment discovery through chemoproteomics screening and high-throughput optimisation” (Communications Chemistry, 2025):

Key:
Experiment in all cases: log2 ratio of Biotin-Ahx-Ub-VS probe labelling (fragment/DMSO); higher = less target engagement (more negative = stronger competition), active = hit call of the paper (q ≤ 0.05, log2 ratio ≤ -1)
Settings in all cases: compound concentration: 200 uM; treatment time: 3 h
USP19 = molecular target: T1, USP19 (UniProt O94966)
T1 sequence (whole entry): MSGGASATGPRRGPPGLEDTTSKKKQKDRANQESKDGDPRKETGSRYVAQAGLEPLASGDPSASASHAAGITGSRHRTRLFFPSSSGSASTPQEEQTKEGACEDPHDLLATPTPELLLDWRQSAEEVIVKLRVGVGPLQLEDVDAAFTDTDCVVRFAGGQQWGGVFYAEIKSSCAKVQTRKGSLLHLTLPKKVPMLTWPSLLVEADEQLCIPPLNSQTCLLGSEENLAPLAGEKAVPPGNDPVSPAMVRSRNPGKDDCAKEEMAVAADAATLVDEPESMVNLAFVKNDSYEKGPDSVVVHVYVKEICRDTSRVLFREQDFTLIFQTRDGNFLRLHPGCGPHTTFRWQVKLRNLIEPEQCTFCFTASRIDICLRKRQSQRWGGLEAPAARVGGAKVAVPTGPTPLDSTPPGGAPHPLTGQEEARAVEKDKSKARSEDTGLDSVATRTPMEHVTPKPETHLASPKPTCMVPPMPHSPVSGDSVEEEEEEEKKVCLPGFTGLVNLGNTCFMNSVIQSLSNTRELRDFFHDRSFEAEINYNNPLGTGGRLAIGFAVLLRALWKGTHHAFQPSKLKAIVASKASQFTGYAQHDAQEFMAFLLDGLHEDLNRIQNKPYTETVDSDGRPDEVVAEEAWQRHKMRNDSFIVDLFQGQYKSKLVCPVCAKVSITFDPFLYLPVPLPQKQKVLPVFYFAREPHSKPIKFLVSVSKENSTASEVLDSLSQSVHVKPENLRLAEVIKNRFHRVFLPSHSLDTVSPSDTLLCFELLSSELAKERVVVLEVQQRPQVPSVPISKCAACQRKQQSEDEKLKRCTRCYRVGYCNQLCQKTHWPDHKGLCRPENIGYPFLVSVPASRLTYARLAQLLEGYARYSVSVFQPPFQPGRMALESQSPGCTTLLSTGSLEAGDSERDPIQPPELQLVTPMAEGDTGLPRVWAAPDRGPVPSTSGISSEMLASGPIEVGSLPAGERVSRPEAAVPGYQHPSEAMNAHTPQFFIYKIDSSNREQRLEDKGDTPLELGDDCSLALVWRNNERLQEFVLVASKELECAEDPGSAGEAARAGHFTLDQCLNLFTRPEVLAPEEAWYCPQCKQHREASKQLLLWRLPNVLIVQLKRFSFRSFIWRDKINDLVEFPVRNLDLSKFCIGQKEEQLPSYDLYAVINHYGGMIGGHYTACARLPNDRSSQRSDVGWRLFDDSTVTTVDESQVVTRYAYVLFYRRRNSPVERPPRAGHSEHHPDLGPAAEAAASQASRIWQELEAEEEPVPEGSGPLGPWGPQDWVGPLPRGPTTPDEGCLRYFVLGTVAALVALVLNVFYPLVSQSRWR
Method in brief: (§1)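 HEK293T lysate in Tris/CHAPS/IGEPAL buffer with protease inhibitors (495 µg per sample) was given fragment at 200 µM or vehicle for 3 h, in triplicate. It then received Biotin-Ahx-Ub-VS at 0.5 µM final for 1 h. Labelled DUBs were NeutrAvidin-enriched, digested with LysC and trypsin, and run by diaPASEF LC-MS/MS. Values are average log2 fragment/vehicle ratios by unpaired t-test on global-median-normalised Spectronaut quantities of proteins with ≥2 unique peptides.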

USP22 = molecular target: T2, USP22 (UniProt Q9UPT9)
T2 sequence (whole entry): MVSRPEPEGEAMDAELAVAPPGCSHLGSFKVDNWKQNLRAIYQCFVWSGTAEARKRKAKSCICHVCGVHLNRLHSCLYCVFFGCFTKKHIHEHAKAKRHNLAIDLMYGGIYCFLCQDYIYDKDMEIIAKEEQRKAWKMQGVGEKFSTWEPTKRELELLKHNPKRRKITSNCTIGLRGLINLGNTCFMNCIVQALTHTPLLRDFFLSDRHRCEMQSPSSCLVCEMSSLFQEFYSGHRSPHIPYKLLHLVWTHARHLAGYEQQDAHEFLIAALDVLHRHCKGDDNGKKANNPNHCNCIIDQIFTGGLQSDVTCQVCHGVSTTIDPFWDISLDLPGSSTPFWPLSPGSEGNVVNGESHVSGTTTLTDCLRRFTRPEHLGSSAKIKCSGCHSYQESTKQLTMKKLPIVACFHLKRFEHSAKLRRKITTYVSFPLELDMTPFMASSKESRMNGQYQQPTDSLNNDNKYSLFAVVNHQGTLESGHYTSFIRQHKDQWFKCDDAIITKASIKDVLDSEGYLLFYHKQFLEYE
Method in brief: as §1

USP24 = USP24 (UniProt Q9UPU5)
Method in brief: as §1

USP25 = molecular target: T3, USP25 (UniProt Q9UHP3)
T3 sequence (whole entry): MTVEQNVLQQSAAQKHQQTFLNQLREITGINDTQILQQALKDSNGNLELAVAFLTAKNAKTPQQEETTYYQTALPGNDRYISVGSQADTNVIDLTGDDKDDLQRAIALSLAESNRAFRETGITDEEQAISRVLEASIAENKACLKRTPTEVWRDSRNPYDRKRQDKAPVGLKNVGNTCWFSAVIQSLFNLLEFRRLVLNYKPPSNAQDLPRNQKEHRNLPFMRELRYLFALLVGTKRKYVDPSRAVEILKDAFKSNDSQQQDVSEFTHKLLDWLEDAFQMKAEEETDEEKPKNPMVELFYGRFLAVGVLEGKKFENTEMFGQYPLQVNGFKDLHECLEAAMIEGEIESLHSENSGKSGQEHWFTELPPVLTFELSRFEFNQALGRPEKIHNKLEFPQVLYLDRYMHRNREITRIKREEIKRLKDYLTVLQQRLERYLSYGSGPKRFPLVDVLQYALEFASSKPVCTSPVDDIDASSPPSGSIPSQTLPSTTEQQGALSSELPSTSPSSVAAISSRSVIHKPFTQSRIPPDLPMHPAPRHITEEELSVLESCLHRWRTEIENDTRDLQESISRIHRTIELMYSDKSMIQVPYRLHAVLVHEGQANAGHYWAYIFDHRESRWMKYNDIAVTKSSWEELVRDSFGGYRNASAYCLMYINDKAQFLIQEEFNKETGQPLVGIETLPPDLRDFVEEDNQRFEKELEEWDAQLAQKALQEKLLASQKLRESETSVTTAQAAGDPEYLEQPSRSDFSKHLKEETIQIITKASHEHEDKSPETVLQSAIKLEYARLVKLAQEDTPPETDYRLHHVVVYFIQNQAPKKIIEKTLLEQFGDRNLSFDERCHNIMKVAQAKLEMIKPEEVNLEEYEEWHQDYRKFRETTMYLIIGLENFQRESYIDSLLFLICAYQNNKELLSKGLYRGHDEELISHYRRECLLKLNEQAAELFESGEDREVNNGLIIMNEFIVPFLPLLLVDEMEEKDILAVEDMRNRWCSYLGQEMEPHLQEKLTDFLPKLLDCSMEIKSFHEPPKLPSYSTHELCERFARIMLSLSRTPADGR
Method in brief: as §1

USP28 = molecular target: T4, USP28 (UniProt Q96RU2)
T4 sequence (whole entry): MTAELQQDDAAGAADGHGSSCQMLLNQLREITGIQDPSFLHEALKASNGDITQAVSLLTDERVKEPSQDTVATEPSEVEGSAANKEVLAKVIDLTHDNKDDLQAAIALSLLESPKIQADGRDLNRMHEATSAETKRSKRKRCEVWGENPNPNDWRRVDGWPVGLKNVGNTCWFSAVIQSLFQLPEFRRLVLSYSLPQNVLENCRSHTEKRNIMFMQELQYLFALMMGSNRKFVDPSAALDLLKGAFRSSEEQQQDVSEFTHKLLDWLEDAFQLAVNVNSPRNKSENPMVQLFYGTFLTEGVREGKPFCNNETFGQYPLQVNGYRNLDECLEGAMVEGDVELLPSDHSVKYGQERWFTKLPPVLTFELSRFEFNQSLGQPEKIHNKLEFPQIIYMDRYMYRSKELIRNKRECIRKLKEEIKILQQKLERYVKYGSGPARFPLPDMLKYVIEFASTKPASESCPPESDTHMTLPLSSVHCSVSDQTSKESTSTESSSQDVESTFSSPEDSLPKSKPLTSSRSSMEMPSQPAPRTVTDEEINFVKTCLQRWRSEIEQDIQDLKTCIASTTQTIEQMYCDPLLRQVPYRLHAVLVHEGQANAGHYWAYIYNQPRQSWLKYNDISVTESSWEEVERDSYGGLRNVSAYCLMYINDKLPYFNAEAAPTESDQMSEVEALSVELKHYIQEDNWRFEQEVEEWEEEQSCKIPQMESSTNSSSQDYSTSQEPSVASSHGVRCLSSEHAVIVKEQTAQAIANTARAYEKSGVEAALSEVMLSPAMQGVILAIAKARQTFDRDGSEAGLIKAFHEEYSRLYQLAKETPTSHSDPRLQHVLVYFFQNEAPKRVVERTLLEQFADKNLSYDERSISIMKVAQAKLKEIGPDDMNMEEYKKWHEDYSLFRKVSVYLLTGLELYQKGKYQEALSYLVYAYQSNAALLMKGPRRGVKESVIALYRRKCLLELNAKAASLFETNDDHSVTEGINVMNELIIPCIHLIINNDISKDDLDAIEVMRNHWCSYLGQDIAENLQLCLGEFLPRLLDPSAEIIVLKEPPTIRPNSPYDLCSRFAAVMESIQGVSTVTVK
Method in brief: as §1

Measured: log2 ratio of Biotin-Ahx-Ub-VS probe labelling

Chain of USP24 (Q9UPU5 whole entry): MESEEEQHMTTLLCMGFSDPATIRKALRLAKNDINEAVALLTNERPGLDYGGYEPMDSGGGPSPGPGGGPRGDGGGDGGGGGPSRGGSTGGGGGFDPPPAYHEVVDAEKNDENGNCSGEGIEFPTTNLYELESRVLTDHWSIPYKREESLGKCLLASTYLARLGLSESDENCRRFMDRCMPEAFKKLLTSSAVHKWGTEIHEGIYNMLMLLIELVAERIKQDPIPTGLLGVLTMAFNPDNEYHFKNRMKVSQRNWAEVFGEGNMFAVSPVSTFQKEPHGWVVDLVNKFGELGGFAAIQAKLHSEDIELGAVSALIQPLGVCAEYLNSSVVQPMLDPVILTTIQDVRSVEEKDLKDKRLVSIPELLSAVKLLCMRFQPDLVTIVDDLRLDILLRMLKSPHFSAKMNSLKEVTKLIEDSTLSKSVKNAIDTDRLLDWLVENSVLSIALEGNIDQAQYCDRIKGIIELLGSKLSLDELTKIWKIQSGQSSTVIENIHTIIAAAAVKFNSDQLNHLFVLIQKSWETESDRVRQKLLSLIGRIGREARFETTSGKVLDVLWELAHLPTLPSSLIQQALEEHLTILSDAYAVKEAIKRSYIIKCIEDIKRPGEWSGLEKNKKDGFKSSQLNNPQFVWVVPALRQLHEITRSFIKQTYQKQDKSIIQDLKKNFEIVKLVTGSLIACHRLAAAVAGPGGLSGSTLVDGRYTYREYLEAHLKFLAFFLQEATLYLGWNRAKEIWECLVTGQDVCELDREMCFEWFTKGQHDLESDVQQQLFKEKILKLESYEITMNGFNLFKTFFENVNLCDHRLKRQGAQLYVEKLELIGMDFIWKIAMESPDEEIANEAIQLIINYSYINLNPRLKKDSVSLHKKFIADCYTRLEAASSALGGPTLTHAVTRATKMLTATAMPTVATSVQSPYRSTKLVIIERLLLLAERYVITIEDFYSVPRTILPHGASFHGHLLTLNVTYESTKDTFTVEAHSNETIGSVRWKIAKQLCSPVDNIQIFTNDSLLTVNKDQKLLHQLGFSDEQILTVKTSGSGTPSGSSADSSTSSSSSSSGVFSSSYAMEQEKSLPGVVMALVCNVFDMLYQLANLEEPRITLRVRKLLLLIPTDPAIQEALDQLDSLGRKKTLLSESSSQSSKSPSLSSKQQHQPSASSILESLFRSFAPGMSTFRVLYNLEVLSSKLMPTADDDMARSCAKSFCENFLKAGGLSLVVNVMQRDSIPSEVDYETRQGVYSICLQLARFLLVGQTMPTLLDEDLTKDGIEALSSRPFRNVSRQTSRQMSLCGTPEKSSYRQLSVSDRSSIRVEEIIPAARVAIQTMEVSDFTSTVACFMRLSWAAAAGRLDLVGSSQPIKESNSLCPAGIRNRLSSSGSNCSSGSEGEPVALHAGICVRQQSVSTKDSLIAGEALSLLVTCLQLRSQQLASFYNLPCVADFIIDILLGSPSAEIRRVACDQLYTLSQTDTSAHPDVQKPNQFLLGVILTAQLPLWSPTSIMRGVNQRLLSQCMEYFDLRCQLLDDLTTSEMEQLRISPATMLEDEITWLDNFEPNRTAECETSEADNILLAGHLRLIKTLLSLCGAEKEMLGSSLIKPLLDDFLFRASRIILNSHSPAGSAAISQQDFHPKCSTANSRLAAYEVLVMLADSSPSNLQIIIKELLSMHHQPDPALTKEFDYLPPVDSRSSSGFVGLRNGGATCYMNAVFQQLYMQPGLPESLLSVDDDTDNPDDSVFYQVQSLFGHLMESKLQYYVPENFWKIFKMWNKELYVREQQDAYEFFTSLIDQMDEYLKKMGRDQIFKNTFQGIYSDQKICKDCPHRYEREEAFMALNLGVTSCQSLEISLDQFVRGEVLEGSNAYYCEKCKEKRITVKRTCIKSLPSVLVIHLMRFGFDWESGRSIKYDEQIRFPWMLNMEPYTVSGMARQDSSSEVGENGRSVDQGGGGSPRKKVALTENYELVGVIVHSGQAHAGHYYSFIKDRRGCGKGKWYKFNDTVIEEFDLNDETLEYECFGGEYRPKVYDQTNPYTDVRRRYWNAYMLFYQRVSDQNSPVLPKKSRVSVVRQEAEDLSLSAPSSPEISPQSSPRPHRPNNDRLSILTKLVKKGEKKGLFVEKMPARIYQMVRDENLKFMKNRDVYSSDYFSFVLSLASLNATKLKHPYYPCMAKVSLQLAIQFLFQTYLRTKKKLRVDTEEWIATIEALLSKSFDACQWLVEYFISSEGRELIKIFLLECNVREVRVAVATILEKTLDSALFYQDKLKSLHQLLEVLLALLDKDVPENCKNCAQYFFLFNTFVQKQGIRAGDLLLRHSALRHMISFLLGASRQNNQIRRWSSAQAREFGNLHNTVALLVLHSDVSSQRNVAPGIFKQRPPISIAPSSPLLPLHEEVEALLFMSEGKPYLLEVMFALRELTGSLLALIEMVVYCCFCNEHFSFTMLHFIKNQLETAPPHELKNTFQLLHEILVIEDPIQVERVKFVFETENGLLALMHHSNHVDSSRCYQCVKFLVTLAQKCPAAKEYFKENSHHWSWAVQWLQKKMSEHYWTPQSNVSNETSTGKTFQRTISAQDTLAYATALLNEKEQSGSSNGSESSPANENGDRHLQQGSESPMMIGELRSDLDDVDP

Cc1noc(C)c1CNC(=O)CCl
inactive: USP19 -0.666 | USP22 -0.912 | USP24 -0.8 | USP25 -0.554 | USP28 -0.971
